Source: PubChem BioAssay
D3 ag: agonists of human D3 dopamine receptor. D3R DiscoveRx beta-arrestin cells, luminescence, 90 min. max activation, %. 410,000 tested, 0.58% active; in the data active means max activation above about 30%
Target sequence (P35462 whole entry, looked up): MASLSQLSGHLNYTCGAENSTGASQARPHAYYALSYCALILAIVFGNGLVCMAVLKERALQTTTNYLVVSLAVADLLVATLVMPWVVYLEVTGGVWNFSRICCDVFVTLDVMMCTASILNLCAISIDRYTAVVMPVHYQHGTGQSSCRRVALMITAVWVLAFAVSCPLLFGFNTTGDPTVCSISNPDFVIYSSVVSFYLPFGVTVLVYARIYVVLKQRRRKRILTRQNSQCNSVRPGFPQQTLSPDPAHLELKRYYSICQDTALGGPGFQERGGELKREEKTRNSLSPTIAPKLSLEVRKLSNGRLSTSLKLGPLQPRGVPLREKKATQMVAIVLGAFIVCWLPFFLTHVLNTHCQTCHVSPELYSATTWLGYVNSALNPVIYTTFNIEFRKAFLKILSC
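Agonist mode: compounds and dopamine controls were applied to plated cells for 90 min at 37 degrees C after an overnight attachment at 1500 cells/well. Luminescent read-out followed 30 - 60 minutes at room temperature with DiscoveRx detection reagent.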
D3 antag: antagonists of human D3 dopamine receptor. P35462. D3R cells, DiscoveRx beta-arrestin luminescence, antagonist mode; stronger effect = lower value. max response, negative = inhibition, %. 360,000 tested, 2.5% active. AID 652054; in the data active means max response below about -50%; inconclusive means no clear call, values can overlap the other calls
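Cells plated overnight at 1500 cells/well, then exposed to library compounds with dopamine controls for 90 minutes at 37 degrees C. DiscoveRx reagent added for 30–60 minutes at room temperature; luminescence read, quantitative HTS format.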
ATXN2 expr inh: ATXN2 expression inhibition | HEK-293 ATXN2-luciferase reporter, luminescence, 24 h | Potency, µM (series often up to 57 µM), usual class: inhibitors | 360,000 tested, 0.72% active | AID 1745845; further: nearly all actives have a fitted effect of over 55% in size
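qHTS (up to 57 uM final) was run with 24 h compound exposure of reporter cells at 37 °C. Each well was multiplexed: SteadyGlo luminescence measured ATXN2-luciferase expression after a fluorogenic Gly-Phe-AFC viability readout (25 uM final).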
IL-1B inflam inh: inhibitors of inflammasome signaling (IL-1 beta secretion) | THP-1 LPS/ATP IL-1B secretion, AlphaLISA, 16 h; stronger effect = lower value | activity change, % at 57.5 µM | 360,000 tested, 4.7% active | AID 743279; in the data active means activity change below about -50%; inconclusive means mostly about -30% to -49%
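THP-1 cells pretreated 1 hr with compounds (up to 57.5 uM final), then stimulated with LPS (250 ng/mL final) plus ATP (1.25 mM final); secreted IL-1B measured by AlphaLISA after 16 hr, decreased signal indicating inhibition.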
Integrin act MD: integrin-mediated muscular dystrophy alleviation activation; 350,000 tested, 0.064% active; alpha7betagal myoblasts, beta-gal FDG fluorescence, 48 h; Potency, µM (doses to about 38.3 µM), actives largely listed as activators; AID 624291; further: nearly all actives have a fitted effect of over 60% in size
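alpha7betagal+/- myoblasts (passage 13, 250/well) treated 48 h at 37C with compounds at 1:260 dilution of DMSO stock. Lysed, then beta-galactosidase activity read as FDG fluorescence (ex 480/em 540) after 30 min, with pre-read for autofluorescence.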
S2 tox: reduces viability in counter-screen for ATXN expression inhibitors | 400,000 tested, 0.49% active | S2 cells (HEK-293 line with an ATXN2-luciferase reporter) viability, CellTiter-Fluor protease fluorescence, 24 h | Potency, µM (highest dose often 56.7 µM), hits mostly cytotoxic; further: nearly all actives have a fitted effect of over 40% in size
Hits are given with their value; - = inactive; ? = inconclusive; . = no result given; [ ] = another dose, or the depositor's remark. Hits are enriched below; roughly 7% of the tested compounds scored in any of these assays. Unless noted, the call rests on the fitted dose curve; in most records, active means well fitted curve in the direction sought with a large enough effect; inconclusive means small, poorly fitted or top-dose-only effect, or another doubt; inactive means no such curve, though single readings can be large; an effect the other way counts as inactive or inconclusive.

SMILES | D3 ag | D3 antag | ATXN2 expr inh | IL-1B inflam inh | Integrin act MD | S2 tox
C/C(=C\c1ccccc1F)C1Nc2cccc3cccc(c23)N1 | . | . | - | . | . | -
Cc1ccc(S(=O)(=O)n2nc(C)cc2C)cc1 | - | - | - | - | - | -
CC(C)c1nc2sc3ccccc3c(=O)c2c(=O)n1Cc1ccccc1 | - | - | . | - | - | -
Nc1ccc2c(c1)Nc1ccccc1CC2 | - | - | - | - | - | ?
Cc1c(Cl)cccc1NC(=O)N1CCC(CN2CCCC2)CC1 | - | . | . | . | . | .
COc1ccc(C(=O)C2CCN(CC(=O)NCc3ccccc3)CC2)cc1 | - | -52 | - | - | ? | -
CCN(CC)C(=O)CN(C#N)c1nc(Cl)nc(N(C)C)n1 | - | - | ? | -63 | - | -
Cc1ccc(NC(=O)C2(C)CCN2C(=O)Cc2ccc(-c3ccccc3)cc2)cc1 (stereo not given) | - | - | - | - | . | -
NC(N)=N/N=C/c1ccc(Cl)cc1Cl | - | - | - | -99 | - | ?
O=C(O)c1ccc(NC(=O)c2ccc3c(c2)C(=O)N(CC2CCCO2)C3=O)cc1 (stereo not given) | - | - | - | - | - | -
C(=Cc1cccnc1)c1ccncc1 | - | - | - | - | - | -
C=CC[C@@H](Cc1ccc(F)cc1)C(=O)OC[C@@H]1CCCN1C(=O)[C@H](CC=C)CC(=O)N(CCO)Cc1ccccc1 | - | ? | ? | -60.7 | - | 20µM
Cc1ccc(-n2c(Cl)c(Cl)nc(Cl)c2=O)cc1 | - | -106.2 | 5.32µM | -97.3 | ? | .
CCOc1ccc(N2C(=O)C3=C(C(c4ccc(Cl)cc4)=NCCN3)C2c2cccnc2)cc1 (stereo not given) | - | - | - | - | - | -
CCOC(=O)c1c(CN2CCN(CCO)CC2)n(-c2ccccc2)c2cc(Br)c(O)cc12 | - | - | ? | -81 | - | ?
Nc1ccc2nc[nH]c2c1 | - | - | ? | - | - | ?
Cc1c(C#N)c(NC(=O)CCl)n(Cc2ccc(F)cc2)c1C | - | - | ? | -77 | - | 21µM
CNc1nc(OC)nc(N(C#N)CN2C(=O)c3ccccc3S2(=O)=O)n1 | - | ? | - | -82 | - | -
N#Cc1cccc(-n2nnnc2-c2ccccn2)c1 | - | - | - | - | - | -
CCCCC(CC)COC(=O)c1ccc(N(C)C)cc1 (stereo not given) | - | - | - | - | . | -
CCc1c(OC(C)=O)c2ccccc2n(C)c1=O | - | - | - | - | - | -
O=S(=O)(/N=C(/Nc1nc2ccccc2s1)c1ccccc1)c1ccccc1 | - | - | - | - | ? | -
Cc1cnc(NC(=O)Nc2cc(Br)c(C)cc2OC[C@@H]2CNCCO2)cn1 | . | . | 1.22µM | . | . | .
COc1ccc(C(=O)NCC(c2ccco2)N2CCOCC2)cc1OC (stereo not given) | - | - | - | - | - | -
CCN1C=C(Cc2ccc(F)cc2)C2=C(C1)C(c1ccc(F)cc1)C(C#N)=C(N)O2 (stereo not given) | - | ? | - | -103 | - | -
SMILES | D3 ag | D3 antag | ATXN2 expr inh | IL-1B inflam inh | Integrin act MD | S2 tox
COc1cccc(NC(=O)[C@H](CC(C)C)NC(=O)[C@@H]2Cc3ccccc3CN2)c1 | - | - | - | - | - | -
CC(=O)n1c2ccccc2c2c1c1ccccc1n2C | - | -56 | - | - | - | -
CCn1cc([N+](=O)[O-])c(C(=O)Nc2nc(-c3ccc(C)cc3)c(C)s2)n1 | - | - | - | -55.0 | - | ?
CCc1ccccc1N=C1S/C(=C/c2ccccc2OCC(=O)N2CCOCC2)C(=O)N1C | - | - | - | -72 | - | -
O=C(Nc1ccc(C(=O)N2CCCC2)cc1)c1ccc(F)cc1Cl | - | - | - | - | - | -
O=C(N/N=C/c1ccc(-c2ccc([N+](=O)[O-])cc2)o1)C(O)c1ccccc1 (stereo not given) | - | - | . | -248.5 | - | .
Cn1c(CC(=O)NCCO)c(Sc2ccccc2)c2ccccc21 | - | - | - | - | - | -
OCc1ccccc1OCCCN1CCC(Cc2ccccc2)CC1 | - | -66.0 | - | ? | - | -
Cc1ccc(Nc2nc3ccccc3n3nnnc23)cc1 | - | - | - | - | - | -
CC1(C(=O)NCc2ccccc2)CSCC(=O)N1Cc1cccc(F)c1 (stereo not given) | - | - | . | - | . | .
COc1cc2ncnc(NCCCN3CCOCC3)c2cc1OC | - | - | . | - | - | -
CC(CCc1ccccc1)NC(=O)CNC(=O)COc1ccccc1 (stereo not given) | - | - | - | - | - | -
Cc1ccc(C)c(C(=O)CSc2nnnn2C(C)C)c1 | - | - | - | - | - | -
CC(C)(C)OC(=O)N1CCC(CNC(=O)c2ccc(F)cc2F)CC1 | - | - | - | - | - | -
CC(C)N1C(=O)/C(=C\c2nc3ccccc3c(=O)[nH]2)c2ccccc21 | - | - | - | -99.9 | - | -
O=c1[nH]c(=O)n(C2OC(CO)C(O)C2O)cc1F (stereo not given) | - | - | - | - | - | ?
Cc1ccccc1CS(=O)(=O)c1ccc(C(=O)N2CCOCC2)cc1[N+](=O)[O-] | - | - | . | -88 | - | -
CCN(CC)C(=O)[C@H]1C[C@H](CC(=O)NCc2cccc(C(F)(F)F)c2)C(=O)N2CCc3c([nH]c4ccc(Cl)cc34)[C@]12C | - | - | ? | -54 | - | ?
Cc1ccc2c(=O)c3cccc(CC(=O)O)c3oc2c1C | . | . | 24µM | . | . | .
CCOC(=O)C(=O)CCc1ccccc1 | . | . | - | . | . | -
O=C(N/N=C/c1sc(=O)n(-c2ccccc2)c1Cl)c1ccncc1 | - | - | . | - | - | -
O=C(Nc1ccncc1)c1c(F)c(F)c(F)c(F)c1F | - | - | - | -96 | - | ?
O=C(CC1CCCCC1)N1CCCC(c2nc(-c3ccc(S(=O)(=O)N4CCCC4)cc3)no2)C1 (stereo not given) | - | - | - | -77.2 | - | ?
CCCN1CCN(S(=O)(=O)c2ccc3c(c2)CC(C)N3C(=O)C2CC2)CC1 (stereo not given) | - | - | - | - | ? | -
C=CCc1cccc(/C=N/NC(=O)CCC(=O)Nc2ccc(C)cc2)c1O | - | - | 14µM | - | - | -
SMILES | D3 ag | D3 antag | ATXN2 expr inh | IL-1B inflam inh | Integrin act MD | S2 tox
COc1ccc(/C=N/NC(=O)c2ccc(C)nc2)cc1O | - | - | - | - | - | -
CC1CCN(C(=O)c2[nH]cnc2C(=O)Nc2ccc(Cl)cc2)CC1 | 45 | - | - | - | - | -
O=C(NNC(=O)c1ccc2ccccc2c1O)NC1CCCCC1 | - | ? | - | - | - | -
CCNC(=S)NC(=NCc1cccnc1)Nc1nc(C)cc(C)n1 | - | - | . | - | - | -
CCCCn1nnnc1C(c1ccc(OC)cc1)N1CCN(C/C=C/c2ccccc2)CC1 (stereo not given) | - | -107 | - | ? | . | ?
COc1ccc(OC)c(Nc2nc(N)c([N+](=O)[O-])c(NCc3ccccc3)n2)c1 | - | - | - | . | - | -
O=C(Nc1ccc(Br)cc1F)c1ccc2c(c1)N(Cc1ccccc1)C(=O)CS2=O (stereo not given) | - | - | ? | -57.5 | - | ?
